# From PubChem BioAssay
# The list is not random: actives were taken first. Their share in the collection is about 5.1%.
# ANO1 block: mouse TMEM16A channel inhibition, primary screen; HEK293 TMEM16A/YFP iodide influx fluorescence, ionomycin; normalized B-score (activity score, 25-100; higher = stronger inhibition) at 10 µM; Q8BHY3; 310,000 tested, 1.2% active;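 active = ratio plate-corrected score three or more library SD toward inhibition, starting fluorescence score within five deviations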;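 note: score derived from kinetic fluorescence span divided by baseline fluorescence per well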
# Target sequence (Q8BHY3 whole entry, looked up): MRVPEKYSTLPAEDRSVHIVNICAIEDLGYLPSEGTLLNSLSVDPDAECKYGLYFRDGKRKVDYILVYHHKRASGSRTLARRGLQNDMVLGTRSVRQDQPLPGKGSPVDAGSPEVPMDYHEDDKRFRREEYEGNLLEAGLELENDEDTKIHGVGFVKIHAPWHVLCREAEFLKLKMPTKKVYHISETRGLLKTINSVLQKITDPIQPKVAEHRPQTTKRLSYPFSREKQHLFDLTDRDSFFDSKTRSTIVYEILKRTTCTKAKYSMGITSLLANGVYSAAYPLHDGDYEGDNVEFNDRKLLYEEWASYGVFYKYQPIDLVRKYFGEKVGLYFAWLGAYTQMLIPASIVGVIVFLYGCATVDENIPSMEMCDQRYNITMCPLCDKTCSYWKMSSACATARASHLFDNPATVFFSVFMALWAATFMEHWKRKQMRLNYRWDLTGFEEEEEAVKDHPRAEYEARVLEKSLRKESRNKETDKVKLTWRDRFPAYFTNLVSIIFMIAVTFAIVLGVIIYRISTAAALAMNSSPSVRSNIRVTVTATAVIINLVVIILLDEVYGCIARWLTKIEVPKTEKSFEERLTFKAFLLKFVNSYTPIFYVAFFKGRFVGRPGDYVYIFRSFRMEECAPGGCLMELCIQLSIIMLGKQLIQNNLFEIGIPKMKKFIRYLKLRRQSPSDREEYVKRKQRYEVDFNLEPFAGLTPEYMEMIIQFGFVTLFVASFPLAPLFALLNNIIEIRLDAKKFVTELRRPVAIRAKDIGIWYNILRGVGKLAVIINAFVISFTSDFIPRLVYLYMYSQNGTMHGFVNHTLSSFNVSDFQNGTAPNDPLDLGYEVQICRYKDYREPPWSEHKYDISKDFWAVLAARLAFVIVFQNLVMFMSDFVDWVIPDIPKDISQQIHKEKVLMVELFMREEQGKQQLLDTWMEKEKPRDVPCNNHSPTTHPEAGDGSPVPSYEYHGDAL
# MPTP block: blocks calcium-induced mitochondrial swelling | isolated mouse mitochondria, Ca2+ swelling absorbance, 30 min | inhibition, % at 10 µM | 360,000 tested, 1.4% active | AID 602449;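 active = inhibition of 50% or more, scaled per plate between neutral and stimulator controls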;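 note: 0% = DMSO wells given calcium and 100% = 1 mM EGTA wells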
# CRFBP-R2 block: blocks CRF-induced signaling of the CRF-BP/CRF-R2 complex; 350,000 tested, 0.59% active; AID 588475; HEK293 CRF-R2/CRF-BP, CRF-induced calcium fluorescence; inhibition, % at 11.8 µM;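 active = inhibition of the ligand-induced calcium signal above about 50% at the single tested concentration, limit read from the data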
# ANO1 activ: activates or potentiates the mouse TMEM16A chloride channel; HEK293 TMEM16A/YFP-H148Q/I152L, iodide quench fluorescence; stronger effect = lower value; B-score at 10 µM; 340,000 tested, 0.3% active; AID 623877;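 active = fluorescence-ratio B-score plate-corrected deviation score at least 3 library SD below zero, with starting fluorescence score within 5 deviations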;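 note: channel opened by trigger with iodide after compound preincubation; score built on the fluorescence ratio of max minus min over baseline; more negative score means more quench and so TMEM16A activation or potentiation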
# CRFBP-R2 agonist: agonists of human CRF-binding protein/CRF-R2 receptor complex; 350,000 tested, 0.46% active; activation, % at 13.2 µM; HEK293 CRF-R2/CRF-BP, calcium dye fluorescence (FLIPR); percent of saturating CRF peptide response;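 active = activation of at least 50%, plus an integration ratio under a set limit after plate pattern correction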;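 note: plate controls were neutral control wells without compound for no effect and CRF at EC100 for full effect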
# NR3A LBD binder: modulates the human NR3A ligand-binding domain. NR3A LBD differential scanning fluorimetry, Tm shift; 0% = protein alone, 100% = glycine-bound protein. Tm shift relative to glycine control, % at 25 µM. 340,000 tested, 2.5% active;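 active = melting temperature shift of at least 10% of the positive control shift, at one fixed dose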
# * = called active by the depositor; i = inactive; . = not tested or not shown.
SMILES,ANO1 block,MPTP block,CRFBP-R2 block,ANO1 activ,CRFBP-R2 agonist,NR3A LBD binder
N#C/C(=C\c1ccc(O)c(O)c1)C(=O)N1CCc2ccccc21,25*,1,-41,i,5,-6
COc1cc(OC)cc(C(=O)Nc2cccc(NC(=O)c3cccs3)c2)c1,.,0,-1,.,-1,.
Cc1oc(-c2ccccc2)cc1C(=O)NCc1ccncc1,i,3,-4,i,-1,-2
COc1ccccc1Nc1nc(-c2ccc3c(c2)NC(=O)CO3)cs1,i,6,-29,i,-2,32*
CN(C)c1nc(NCc2ccccc2)nc(SCC(=O)Nc2ccc(Cl)c(Cl)c2)n1,i,45,-21,i,1,32*
Cc1ccccc1Nc1nc(N)nc(COC(=O)c2cccc(S(=O)(=O)N(C)c3ccccc3)c2)n1,i,1,51*,i,-4,-6
OCCN1CCN(CC(O)COCc2ccc3c(c2)OCO3)CC1 (configuration not stated),i,-2,3,i,1,11*
CCc1ccc2c(c1)/C(=N/N(C)C(=S)NC)C(=O)N2,i,2,-8,i,-1,13*
COc1cccc(CN(C)C(=O)CNC(=O)c2ccc(-c3ccccc3)cc2)c1OC,100*,4,23,i,-2,2
COc1ccc(NC(=O)Cn2nnc(C(=O)Nc3ccc(F)c(Cl)c3)c2N)cc1OC,i,0,4,i,5,78*
CCNC(=S)Nc1cc(OC)c(NC(=O)c2ccco2)cc1OC,i,0,73*,i,-6,0
CCOc1ccc(-c2cc(C(=O)Nc3ccc4c(c3)OCCO4)c3ccccc3n2)cc1,i,-3,3,i,1,-1
COc1ccc(/C=N/Nc2ncnc3sc(C)c(C)c23)cc1,i,-1,-20,i,0,-10
Cc1cccc(CNC(=O)Cn2ccc3cc(S(=O)(=O)N4CCCC4)ccc32)c1,i,0,-5,i,-1,-2
CC(C)C[C@@H](CN1CCCC1CN1C(=S)NC[C@@H]1Cc1ccc(O)cc1)N1C[C@H](Cc2ccc(O)cc2)N(CC2CCCCCC2)C1=S (some centres not stated),.,4,-4,.,-1,36*
COc1cccc(S(=O)(=O)NCc2ccc(C(=O)Nc3cccc(Cl)c3)cc2)c1,i,2,6,i,2,15*
CCOC(=O)N1CCN(c2cc(NCCC(=O)O)c3c4c(onc24)-c2ccccc2C3=O)CC1,i,2,15,-12*,-3,2
CN(C)CCCN(C(=O)COc1ccccc1)c1nc2cc3c(cc2s1)OCO3,i,-1,-3,i,0,2
O=S1(=O)CC(N2CCCC2)CN1Cc1cn(Cc2cccc(Cl)c2)nn1 (configuration not stated),.,0,.,.,.,.
Cc1c(C(=O)N(Cc2cccc(Br)c2)C2CCS(=O)(=O)C2)oc2ccc(F)cc12 (configuration not stated),i,-2,-9,i,0,1
Oc1ccc(N=Nc2n[nH]c(-c3ccccc3)n2)cc1,i,0,24,i,-5,10*
COc1ccc([N+](=O)[O-])cc1NC(=O)C1C2C=CC(C2)C1C(=O)O (configuration not stated),i,-1,12,i,0,2
NS(=O)(=O)c1ccc(NC(=O)/C=C/c2ccc3c(c2)OCO3)cc1,i,-2,-13,i,1,12*
Cc1ccc(S(=O)(=O)N2CCCCC2)cc1NC(=O)C1COc2ccccc2O1 (configuration not stated),.,0,1,.,0,.
Cc1ccc(NS(=O)(=O)c2ccc(N3CCN(c4ccc(O)cc4)CC3)c([N+](=O)[O-])c2)c(C)c1,i,4,-10,i,0,17*
SMILES,ANO1 block,MPTP block,CRFBP-R2 block,ANO1 activ,CRFBP-R2 agonist,NR3A LBD binder
COc1cc2cc(CN(Cc3cccs3)C(=S)Nc3ccc(C)cc3)c(=O)[nH]c2cc1OC,i,1,-46,i,4,12*
CCOC(=O)N1CCN(C(=O)Nc2ccc3nc(C)sc3c2)CC1,i,-1,-8,i,1,3
CC(C)N(C(=O)C1CC(=O)OC12CCCCC2)C(C)C (configuration not stated),i,1,-7,i,-2,-2
COc1ccc(-c2cc3c(=O)n(CC(=O)NCc4ccc(Cl)cc4)ncn3n2)cc1,i,-2,26,i,-1,3
CCCCNC(=O)CC1N=C2c3ccccc3N=C(SCC(=O)Nc3ccccc3C)N2C1=O (configuration not stated),i,1,20,i,7,18*
Cc1cc(C(=O)OCC(=O)Nc2ccccc2C#N)c(C)o1,.,-1,5,i,-1,2
CC(=O)Nc1ccc(S(=O)(=O)Nc2nc3ccccc3nc2N2CCc3ccccc3C2)cc1,i,1,-12,i,2,16*
COc1cc2nc(CN3CCN(S(=O)(=O)c4ccccc4)CC3)[nH]c(=O)c2cc1OC,.,-1,0,i,-1,1
C[C@@H](c1ccccc1)N1C[C@@H](COCc2ccccc2)Oc2cc(N3CCC[C@H]3CO)ccc2S1(=O)=O,.,0,.,.,.,.
CN(Cc1ccccc1)S(=O)(=O)c1ccccc1Br,.,-1,27,.,-4,5
Oc1[nH]c(=S)sc1/C=C1\C(c2ccccc2)=Nc2ccccc21,i,43,-29,i,21,16*
CC(Oc1ccc(Cl)cc1)C(=O)Nc1ccc(S(=O)(=O)N2CCOCC2)cc1 (configuration not stated),i,0,-26,i,37,-13
O=C(Nc1ccc(-c2csc(Nc3ccc(Cl)cc3)n2)cc1)c1cc([N+](=O)[O-])cc(C(F)(F)F)c1,i,2,-8,i,0,20*
NC(=S)N/N=C/c1ccc(-c2ccc(SC(F)F)cc2)o1,i,8,58*,i,0,-6
CCN(CC)c1ccc(C=C2C(=O)OC3(CCCC3)OC2=O)cc1,i,0,20,i,11,23*
CCOC(=O)c1sc2nc(C)n(CC(=O)NCC3CCCO3)c(=O)c2c1C (configuration not stated),i,-3,58*,i,0,1
Oc1[nH]c(=S)sc1C=C1N=c2ccccc2=N1,i,9,6,i,1,18*
Cc1ccc(Sc2ccc(CO)cc2[N+](=O)[O-])cc1,i,5,51*,i,-1,0
Cc1ccc(NC(=O)c2c(C)noc2-c2snnc2C)cc1,i,5,4,i,-1,12*
COC(=O)[C@]1(Cc2ccccc2)N[C@H](CN(C)C(=O)c2ccc(F)cc2)[C@@H]2C(=O)N(Cc3ccccc3)C(=O)[C@@H]21,.,-1,-3,i,-1,-2
